Only some compounds are listed: those with a hit (about 12% of all), similar ones and a draw of the others.
JMJD2A Tudor – inhibitors of human JMJD2A Tudor domain; AlphaScreen JMJD2A-Tudor / H3K4me3 peptide binding; Potency, µM (doses to about 114 µM), for inactives: at the highest dose activity change, negative = inhibition, usual class: inhibitors; AID 504339; hit rate 4.4% among 390,000; further: potency means the concentration at half of the fitted maximal effect; on the % scale 0 is the no-effect control and ±100 the full control effect; nearly all actives have a fitted effect of over 50% in size
HP1b chromo inh – HP1-beta chromodomain-methylated histone interaction inhibition | P83916 | AlphaScreen HP1-beta / biotin-H3K9me3 peptide binding | Potency, µM (highest dose often 114 µM), for inactives: at the top dose activity change, negative = inhibition, usual class: inhibitors | hit rate 0.56% among 390,000; further: potency means the concentration at half of the fitted maximal effect; nearly all actives have a fitted effect of over 70% in size
Target sequence (P83916 whole entry, looked up): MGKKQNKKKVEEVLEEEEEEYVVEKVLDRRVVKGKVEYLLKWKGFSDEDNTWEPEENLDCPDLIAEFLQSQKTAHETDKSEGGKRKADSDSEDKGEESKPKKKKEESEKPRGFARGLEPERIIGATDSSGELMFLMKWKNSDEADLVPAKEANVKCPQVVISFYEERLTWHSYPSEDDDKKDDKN
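HP1-beta protein (50 nM final) preincubated 30 min at room temperature with biotinylated H3(1-18)K9me3 peptide (50 nM) in PBS pH 7.4, 0.01% Tween-20, then compound added for 30 min. AlphaScreen streptavidin donor/nickel chelate acceptor beads (10 ug/mL final), 30 min dark, luminescence read.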
G9a inh – inhibitors of human histone lysine methyltransferase G9a; Potency, µM (highest dose often 102 µM), without a hit: top-dose activity, negative = inhibition, actives largely listed as inhibitors; AID 504332; hit rate 8.8% among 350,000; G9a H3K9 monomethylation, AlphaScreen, 2 h; further: potency means the concentration at half of the fitted maximal effect; on the % scale 0 is the no-effect control and ±100 the full control effect; nearly all actives have a fitted effect of over 75% in size
Target sequence (Q96KQ7 913-1193 limits assumed): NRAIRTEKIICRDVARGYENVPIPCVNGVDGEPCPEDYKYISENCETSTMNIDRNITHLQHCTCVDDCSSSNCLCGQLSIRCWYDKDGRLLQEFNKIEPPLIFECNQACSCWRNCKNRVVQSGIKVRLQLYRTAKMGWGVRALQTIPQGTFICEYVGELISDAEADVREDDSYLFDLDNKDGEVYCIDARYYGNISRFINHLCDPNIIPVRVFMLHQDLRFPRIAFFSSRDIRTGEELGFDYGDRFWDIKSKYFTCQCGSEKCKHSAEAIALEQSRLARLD
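Enzyme 20 nM + cpd, 15 min RT; add b-H3K9 pep 500 nM / SAM 20 uM; 2 h RT; anti-H3K9me1 Ab 0.5 ug/mL + SA donor / anti-rabbit acceptor beads 20 ug/mL each, 10 min; AlphaScreen read.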
PLK1 PBD inh – blocks phosphopeptide binding to human PLK1 polo-box domain; Plk1 PBD binding of FITC phosphopeptide, fluorescence polarization; Potency, µM, inactives show max response, negative = inhibition, usual class: inhibitors; P53350; hit rate 2.8% among 360,000; further: potency means the concentration at half of the fitted maximal effect; series mostly up to about 57 µM; on the % scale 0 is the no-effect control and ±100 the full control effect; nearly all actives have a fitted effect of over 65% in size
BAZ2B inh – inhibitors of human BAZ2B bromodomain | Q9UIF8 | AlphaScreen BAZ2B-H3K14Ac peptide displacement | Potency, µM (top dose mostly 114 µM), for the others: at the highest dose activity change, negative = inhibition, actives largely listed as inhibitors | hit rate 4.4% among 360,000 | AID 504333; further: potency means the concentration at half of the fitted maximal effect; on the % scale 0 is the no-effect control and ±100 the full control effect; nearly all actives have a fitted effect of over 60% in size
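Inhibition is scored as reduced AlphaScreen emission. The BAZ2B/b-H3(5-23)K14Ac complex (50 nM each) in PBS pH 7.4, 0.01% Tween-20 meets compound (up to 110 uM) for 30 min at RT before bead addition.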
PI5P4K alpha inh – PI5P4K alpha (human) kinase inhibition | P48426 | PI5P4Kalpha enzyme, ADP-Glo luminescence, 60 min; active compounds read low | max response, % | hit rate 1.2% among 330,000 | AID 652105; active means max response of -50% or lower; inconclusive means between -30% and -50%; inactive means -30% or higher; further: value at the top dose of about 77 µM; on the % scale 0 is the no-effect control and ±100 the full control effect
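Human PI5P4Kalpha with substrate in 0.038 M HEPES pH 7.4, 0.28 mM EGTA, 0.1% CHAPS, 5% DMSO; reaction started with 5 microM ATP (final), 60 min at room temperature. ADP formed read by ADP-Glo luminescence.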
* = called active by the depositor; u = inconclusive; x = no result given; [ ] = remark or other dose. Unless noted, the call rests on the fitted dose curve; in most records, active means well fitted curve in the direction sought with a large enough effect; inconclusive means small, poorly fitted or top-dose-only effect, or another doubt; inactive means no such curve, though single readings can be large; an effect the other way counts as inactive or inconclusive.

SMILES	JMJD2A Tudor	HP1b chromo inh	G9a inh	PLK1 PBD inh	BAZ2B inh	PI5P4K alpha inh
COc1ccc(S(=O)(=O)N2CCC(C(=O)N[C@@H](C)C(=O)NCc3cccnc3)CC2)cc1	x	x	x	3%	x	1
O=C(NN=C1CCCCCCCCCCC1)c1ccncc1	28µM*	38%	12%[59 µM]	-5%	u	1
CCN(CC(=O)Nc1ccc(NC(C)=O)cc1)C(=O)/C=C/c1ccco1	-7%	9%	50µM*	-3%	-22%	-8
Cc1ccc(-c2ccc(CCC(=O)O)n2-c2cccc(C)c2C)cc1	35µM*	-24%	14µM*	x	45µM*	x
O=C(Nc1ccccc1)Nc1nc(Nc2cc(F)cc(F)c2)nc(NC2CCCC2)n1	-21%	x	x	x	x	x
Cc1cc(C)nc(N/N=C/c2sccc2C)n1	13µM*	1%	1%	19µM*	-7%	-53*
Cc1cccc(N(Cc2ccccc2)C(=O)c2ccc(F)c(S(=O)(=O)N3CCOCC3)c2)c1	-23%	19%	1%	2%	-10%	14
CC1=NN(c2ccccc2)C(=O)/C1=C/C=C/c1ccccc1	8.9µM*	32µM*	5µM*	u	7.9µM*	7
Cc1ccc(S(=O)(=O)N2CCOCC2)cc1NC(=O)COC(=O)CNC(=O)c1ccc(C(C)(C)C)cc1	-20%	11%	50µM*	-14%	-28%	-4
CC(C)(C)c1n[nH]c2c1CCCC2	89µM*	-6%	5%	27µM*	-7%	-2
Cn1c(=O)[nH]c(=O)c2c1nc(SCC(=O)O)n2CCCc1ccccc1	-11%	26%	2%[2.33 µM]	-29%	-11%	-6
CCC(CC)C(=O)Nc1nnc(S(=O)(=O)N2CCCC2)s1	-23%	20%	11%	-8%	3%	2
CCOC(=O)c1ccc2ncc3c(-c4ccccc4)nn(-c4ccc(F)c(Cl)c4)c3c2c1	2%	20%	4%[59 µM]	x	x	x
O=C(CSc1nnc(-c2cccnc2)n1Cc1ccco1)c1ccc2ccccc2c1	-33%	-2%	50µM*	-15%	0%	u
Cc1nnc(NC(=O)CSc2nc3ccccc3[nH]2)s1	-6%	31%	-19%	-1%	x	-1
O=[N+]([O-])c1cccc(/C=N/NC2=NS(=O)(=O)c3ccccc32)c1	u	u	-22%	27µM*	-11%	-10
O=C(c1ccc(NS(=O)(=O)c2ccccc2)cc1)N1CCN(Cc2ccc3c(c2)OCO3)CC1	-21%	15%	50µM*	-6%	-4%	-3
CN(C)c1cc(-c2ccc(C#N)cc2)oc(=O)c1Cl	-20%	22%	x	-7%	-15%	2
COC(=O)c1cn(C)c2ccc(S(=O)(=O)N3CCOCC3)cc2c1=O	1%	27%	9%	1%	-14%	1
CC1=NN(C(N)=S)C(=O)C1N=Nc1c(Br)cc(Br)cc1Br (stereo not drawn)	56µM*	-18%	0%[0.501 µM]	24µM*	28µM*	u
CC(/C=C/c1ccccc1)=N\Nc1ccccc1[N+](=O)[O-]	10µM*	4µM*	0.89µM*	-4%	2.2µM*	8
COc1ccc(-c2nnc3ccc(SCC(=O)Nc4nccs4)nn23)cc1OC	7%	22%	32µM*	-7%	-10%	-16
FC(F)(F)c1ccccc1-n1c(-c2cnccn2)n[nH]c1=S	-16%	45%	u	-10%	-29%	-1
COc1ccc(N2CCN(c3cc(C)c4cccc(C)c4n3)CC2)cc1	22µM*	u	13µM*	2%	u	4
Oc1c(Br)cc(CNC2CCCCC2)cc1Br	-34%	u	x	-28%	x	u
CC(=O)N1CCN(CCS(=O)(=O)c2cc(Cl)ccc2Cl)CC1	-3%	13%	x	3%	x	-2
Cc1ccc(NC(=O)N2CC3CCCN3c3ccccc32)cc1C (stereo not drawn)	50µM*	u	10µM*	x	25µM*	x
CCN(CC)C(=O)[C@H]1CC(CC(=O)NCc2ccco2)C(=O)N2CCc3c([nH]c4ccc(OC)cc34)[C@]12C (stereo partly drawn)	-27%	-4%	x	-18%	x	-2
